# Data reported in PubChem BioAssay (Tox21).
# Records with an inconclusive call do not appear. Where a call stands in place of a potency, no number is given. Active and inactive are the calls of the source. Unless noted, calls come from the whole dose curve; as a rule, active = well fitted curve in the direction sought with a large enough effect in the repeat runs; inconclusive = weak or mixed curves; inactive = no such curve, though single readings can be large; an effect the other way counts as inactive or inconclusive.
# How the values were obtained:
# [1] = qHTS assay to identify small molecule antagonists of the thyroid receptor (TR) signaling pathway - cell viability counter screen (AID 743064); note: nearly all actives have a fitted effect of over 50% in size
# Summary of the method: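 GH3.TRE-Luc rat pituitary cells carrying a TRE-luciferase reporter were treated with compound plus 1 nM T3 (final) for 23.5 h at 37 °C. Viability was then read in the same wells by CellTiter-Fluor fluorescence after a further 30 min.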
# [2] = qHTS assay to identify small molecule antagonists of the thyroid receptor (TR) signaling pathway (AID 743065); note: series mostly up to about 70 µM; nearly all actives have a fitted effect of over 55% in size
# Summary of the method: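 GH3.TRE-Luc rat pituitary cells (two TREs driving luciferase) were dosed with compound, then stimulated with 1 nM T3 (final) for 23.5 h at 37 C. ONE-Glo luminescence was the read-out, with CellTiter-Fluor fluorescence as the cytotoxicity counter-screen.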
# [3] = test system: thyroid hormone receptor (rat, GH3 cells); assay: qHTS assay to identify small molecule agonists of the thyroid receptor (TR) signaling pathway (AID 743066; calls by dose curve)
# [4] = biological target: Estrogen receptor (Homo sapiens) (UniProt P03372); assay: qHTS assay to identify small molecule antagonists of the estrogen receptor alpha (ER-alpha) signaling pathway (AID 743069; active = well fitted curve in the direction sought with a large enough effect in the signal ratio in the repeat runs, not every such curve was filed as active; the % refers to the signal ratio)
# Summary of the method: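 HEK293 ER-alpha-UAS-bla GripTite cells, held overnight in 2% charcoal-stripped FBS, 5,000 cells/well, preincubated 4 h, then compound plus 17beta-estradiol for 18 h at 37C. Beta-lactamase read by LiveBLAzer B/G FRET substrate, 2 h at room temperature.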
# [5] = qHTS assay to identify small molecule antagonists of the estrogen receptor alpha (ER-alpha) signaling pathway - cell viability counter screen (AID 743074; calls by dose curve;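 note: HEK293 cells carrying ER-alpha-UAS-bla reporter stimulated with 17beta-estradiol; nearly all actives have a fitted effect of over 45% in size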)
# [6] = biological target: Estrogen receptor (Homo sapiens) (UniProt P03372); assay: qHTS assay to identify small molecule agonists of the estrogen receptor alpha (ER-alpha) signaling pathway (AID 743075; calls by dose curve)
# [7] = biological target: Estrogen receptor (Homo sapiens) (UniProt P03372); assay: qHTS assay to identify small molecule agonists of the estrogen receptor alpha (ER-alpha) signaling pathway using the BG1 cell line (AID 743079); note: nearly all actives have a fitted effect of over 20% in size; note: potency is the fitted concentration of half-maximal effect
# [8] = qHTS assay to identify small molecule antagonists of the estrogen receptor alpha (ER-alpha) signaling pathway using the BG1 cell line (AID 743080; calls by dose curve;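 note: BG1 cells stimulated with 17beta-estradiol alongside compound; series mostly up to about 70 µM; nearly all actives have a fitted effect of over 25% in size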)
# Summary of the method: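 Readout is ONE-Glo luminescence, taken 30 min at room temperature after reagent addition, preceded by a CellTiter-Fluor viability read; BG1-Luc-4E2 cells had received compound and 17beta-estradiol for 21.5 h at 37 C.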
# [9] = qHTS assay to identify small molecule antagonists of the estrogen receptor alpha (ER-alpha) signaling pathway using the BG1 cell line - cell viability counter screen (AID 743081);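 note: compound given together with 17beta-estradiol as the ER stimulus; series mostly up to about 70 µM; nearly all actives have a fitted effect of over 45% in size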
# Aromatase (Homo sapiens) = Aromatase (Homo sapiens) (UniProt P11511); assay: qHTS assay to identify aromatase inhibitors (AID 743083); note: series mostly up to about 70 µM; nearly all actives have a fitted effect of over 55% in size
# Aromatase (Homo sapiens), sequence (P11511 whole entry, looked up): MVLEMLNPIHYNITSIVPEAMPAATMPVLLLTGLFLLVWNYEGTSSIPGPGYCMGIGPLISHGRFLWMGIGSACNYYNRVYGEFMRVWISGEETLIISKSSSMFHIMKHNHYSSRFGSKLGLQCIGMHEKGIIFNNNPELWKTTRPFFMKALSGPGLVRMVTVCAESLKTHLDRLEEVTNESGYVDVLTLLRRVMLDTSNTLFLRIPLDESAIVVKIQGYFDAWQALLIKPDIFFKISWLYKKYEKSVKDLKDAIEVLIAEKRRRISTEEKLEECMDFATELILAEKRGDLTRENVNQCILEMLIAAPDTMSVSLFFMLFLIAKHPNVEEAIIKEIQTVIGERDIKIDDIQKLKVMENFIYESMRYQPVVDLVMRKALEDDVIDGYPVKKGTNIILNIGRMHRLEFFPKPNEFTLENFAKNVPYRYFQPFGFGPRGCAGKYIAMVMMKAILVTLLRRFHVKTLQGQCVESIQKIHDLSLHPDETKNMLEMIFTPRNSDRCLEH
# Estrogen receptor (Homo sapiens), sequence (P03372 whole entry, looked up): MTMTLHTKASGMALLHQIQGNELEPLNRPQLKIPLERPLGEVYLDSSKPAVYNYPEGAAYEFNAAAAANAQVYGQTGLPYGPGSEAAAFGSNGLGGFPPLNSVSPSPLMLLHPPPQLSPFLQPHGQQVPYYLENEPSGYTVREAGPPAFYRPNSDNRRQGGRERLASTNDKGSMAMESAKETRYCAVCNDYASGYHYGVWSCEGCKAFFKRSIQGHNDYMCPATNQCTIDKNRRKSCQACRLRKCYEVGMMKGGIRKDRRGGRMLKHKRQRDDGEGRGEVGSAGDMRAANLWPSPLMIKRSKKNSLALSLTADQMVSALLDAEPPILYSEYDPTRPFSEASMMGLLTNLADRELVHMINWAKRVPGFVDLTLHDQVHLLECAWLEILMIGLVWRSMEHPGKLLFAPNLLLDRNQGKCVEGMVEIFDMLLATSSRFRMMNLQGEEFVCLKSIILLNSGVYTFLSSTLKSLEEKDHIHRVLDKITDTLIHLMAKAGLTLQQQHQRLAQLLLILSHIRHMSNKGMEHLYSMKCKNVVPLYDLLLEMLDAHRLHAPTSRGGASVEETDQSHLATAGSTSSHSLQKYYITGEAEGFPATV
Structure (SMILES),Potency [1],Potency [2],Potency [3],Potency [4],outcome [5],Potency [6],Potency [7],Potency [8],outcome [9],Potency (Aromatase (Homo sapiens))
CC(C)CCCCCCN,inactive,inactive,inactive,inactive,inactive,inactive,inactive,inactive,inactive,inactive
CCCCCOC(=O)Nc1nc(=O)n([C@@H]2O[C@H](C)[C@@H](O)[C@H]2O)cc1F,inactive,inactive,inactive,inactive,inactive,inactive,inactive,inactive,inactive,inactive
C1COCCO1,inactive,inactive,inactive,inactive,inactive,inactive,inactive,inactive,inactive,inactive
C=CCn1c(=O)n([C@@H]2O[C@H](CO)[C@@H](O)[C@H]2O)c2nc(N)[nH]c(=O)c21,inactive,inactive,inactive,inactive,inactive,inactive,inactive,inactive,inactive,inactive
NC(=O)Nc1nc2ccccc2[nH]1,inactive,inactive,inactive,inactive,inactive,inactive,inactive,inactive,inactive,inactive
OCC(CO)(CO)COCC(CO)(CO)CO,inactive,inactive,inactive,inactive,inactive,inactive,inactive,inactive,inactive,inactive
CO[Si](CCCNCCC[Si](OC)(OC)OC)(OC)OC,inactive,inactive,inactive,inactive,inactive,inactive,inactive,inactive,inactive,inactive
CC(C)(C)OC(=O)N1C[C@@H](F)C[C@H]1C(=O)O,inactive,inactive,inactive,inactive,inactive,inactive,inactive,inactive,inactive,inactive
C=CCOCC(O)CS(=O)(=O)O (stereo unspecified),inactive,inactive,inactive,inactive,inactive,inactive,inactive,inactive,inactive,inactive
CC(C)(C)CC(C)(C)N,inactive,inactive,inactive,inactive,inactive,inactive,inactive,inactive,inactive,inactive
NC(N)=NS(=O)(=O)c1ccc(N)cc1,inactive,inactive,inactive,inactive,inactive,inactive,inactive,inactive,inactive,inactive
NC(=O)c1ncn([C@@H]2O[C@H](CO)[C@@H](O)[C@H]2O)c1O,inactive,inactive,inactive,inactive,inactive,inactive,inactive,inactive,inactive,inactive
C[C@H](O)C(=O)Nc1c(I)c(C(=O)NC(CO)CO)c(I)c(C(=O)NC(CO)CO)c1I,inactive,inactive,inactive,inactive,inactive,inactive,inactive,,inactive,inactive
CCCc1ccc(N)cc1,inactive,inactive,inactive,inactive,inactive,inactive,inactive,,inactive,inactive
O=C1C(CCS(=O)c2ccccc2)C(=O)N(c2ccccc2)N1c1ccccc1 (stereo unspecified),inactive,inactive,inactive,inactive,inactive,inactive,inactive,,inactive,inactive
C=C(C)C1CC=C(C)C(O)C1 (stereo unspecified),inactive,inactive,inactive,inactive,inactive,inactive,inactive,,inactive,inactive
CC(C)N1C(=O)c2ccccc2C1=O,inactive,inactive,inactive,inactive,inactive,inactive,inactive,,inactive,inactive
Cc1cc(C)cc(OCC2CNC(=O)O2)c1 (stereo unspecified),inactive,inactive,inactive,inactive,inactive,inactive,inactive,inactive,inactive,inactive
NC(=O)c1c(Cl)cccc1Cl,inactive,inactive,inactive,inactive,inactive,inactive,inactive,inactive,inactive,inactive
CC1CCN(CCCC(=O)c2ccc(F)cc2)CC1,inactive,inactive,inactive,inactive,inactive,inactive,inactive,,inactive,inactive
CCCCCCCCCCCCCCCCCC(=O)OCCCCCCCCCCCCCC(C)C,inactive,inactive,inactive,inactive,inactive,inactive,56.4 µM (active),,inactive,inactive
COC(=O)c1ccc(C(=O)OC)c(C(=O)OC)c1,inactive,inactive,inactive,inactive,inactive,inactive,inactive,,inactive,inactive
CCN(CC)S(=O)(=O)c1ccc(C(=O)O)cc1,inactive,inactive,inactive,inactive,inactive,inactive,inactive,inactive,inactive,inactive
O=C(O)CCNC(=O)c1ccc(N=Nc2ccc(O)c(C(=O)O)c2)cc1,inactive,inactive,inactive,inactive,inactive,inactive,inactive,inactive,,inactive
